Results filed as inconclusive are left out. Where a call stands in place of a potency, no number is given. A structure can be active in one record and inactive in another. Activity calls are given as the source filed them. Calls come from the whole dose curve; as a rule, active = well fitted cell-killing curve with a large enough effect in the repeat runs; inconclusive = weak or mixed curves, or effect the other way; inactive = no such curve, though single readings can be large or run the other way.
Test: qHTS assay to identify small molecule agonists of the estrogen receptor alpha (ER-alpha) signaling pathway in the presence of an antagonist - cell viability counter screen (AID 1259386);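 note: cells exposed to compounds for 22 h at 37 °C before the viability read; nearly all actives have a fitted effect of over 30% in size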
Conditions: VM7Luc4E2 viability, CellTiter-Fluor fluorescence, 22 h; series mostly up to 92.4 µM
Text: National Center for Advancing Translational Sciences [NCATS]
NIH Chemical Genomics Center [NCGC]
U.S. Environmental Protection Agency [EPA]
National Institutes of Environmental Health Sciences [NIEHS]
National Toxicology Program [NTP]
U.S. Food and Drug Administration [FDA]
Estrogen receptor (ER), a member of nuclear hormone receptor plays an important role in development, metabolic homeostasis and reproduction. Two subtypes of ER, ER-alpha and ER-beta, have similar expression patterns with some uniqueness in both types. Endocrine disrupting chemicals (EDCs) and their interactions with steroid hormone receptors like ER causes disruption of normal endocrine function. Therefore, it is important to understand the effect of environmental chemicals in ER signaling pathway. For identifying ER agonists, VM7Luc4E2 cell line has been used in the current assay.
VM7Luc4E2 cell line (provided by Denison MS, University of California) endogenously expresses full-length ER-alpha and is stably transfected with a plasmid containing four estrogen responsive elements (ERE) upstream of a luciferase reporter gene. This current screening for measuring luciferase reporter gene activity using VM7Luc4E2 cells against Tox21 10K library collection is a confirmation study on agonist mode screening in presence of ER-antagonist (ICI-182,780) at 10.0nM final concentration. The cytotoxicity of the compounds was tested in parallel by measuring the cell viability using CellTiter-Fluor assay system (Promega, Madison, WI) in the same wells.
Tox21 Assay Protocol Summary:
VM7Luc4E2 cells were cultured in phenol red free assay medium containing 10% charcoal stripped FBS for 5 days prior to the assay. The cells were dispensed at 4,000 cells in 4uL of assay medium per well into white wall/solid-bottom 1536-well plates (Corning Life Sciences, Corning, NY) using a Multidrop Combi (Thermo Fisher Scientific Inc., Waltham, MA) dispenser. After the assay plates were incubated at 37C and 5% CO2 for 24hr, 1uL of 10.0nM (final concentration) ICI-182,780 or assay buffer was added using two separate tips of Flying Reagent Dispenser (FRD, Aurora Discovery, San Diego, CA). Then 23nL of compounds dissolved in DMSO at 15 concentrations and positive controls or DMSO only was transferred to the assay plates by a Pintool station (Wako, San Diego, CA). The assay plates were incubated at 37C and 5% CO2 for 22hr. After 21hr incubation at 37C, 1uL/well CellTiter-Fluor reagent (Promega Corporation, Madison, WI) was added to each well using FRD and after 1hr incubation at 37C and 5% CO2, the fluorescence signal was measured on ViewLux plate reader (PerkinElmer, Shelton, CT).
Potency is the fitted concentration of half-maximal effect.

SMILES	Potency	activity change, negative = cytotoxicity
CC(C)(c1cc(Br)c(O)c(Br)c1)c1cc(Br)c(O)c(Br)c1	inactive	–
CCCCOCC	inactive	–
CC(C)=C1CC[C@@H](C)CC1=O	inactive	–
CCN(CC)c1ccc(N)cc1	28.1 µM (active)	–
CCc1cccc(CC)c1N(COC)C(=O)CS(=O)(=O)O	inactive	–
O=C1C=CC(=O)N1c1ccccc1	68.6 µM (active)	–
CSc1ccc2c(c1)N(CCC1CCCCN1C)c1ccccc1S2 (stereo not given)	68.3 µM (active) and inactive	–
CCO[Si](C)(C)OCC	inactive	–
Oc1c(Br)cc(Br)c2cccnc12	inactive	–
CC=O	10.1 µM (active)	–
O=C1OC(=O)c2cccc3cccc1c23	inactive	–
CCOC(=O)C1=C(C)NC(C)=C(C(=O)OCC)C1c1ccccc1/C=C/C(=O)OC(C)(C)C	inactive	–
CCC(C)c1cc([N+](=O)[O-])cc([N+](=O)[O-])c1OC(=O)OC(C)C (stereo not given)	54.5 µM (active)	–
Cc1cn[nH]c1	inactive	–
COC(=O)CC(C)CCC=C(C)C (stereo not given)	inactive	–
CC(=O)OC1CCCCC1	inactive	–
O=C=NCc1cccc(CN=C=O)c1	–	1.12% [at 19 µM] (inactive)
O=C(O)Cc1ccc(OCCNC[C@H](O)c2ccccc2)cc1	inactive	–
CC(C)(C)c1n[nH]c(=O)n(N)c1=O	inactive	–
CCOC(/C=C(\C)CCC=C(C)C)OCC	inactive	–

SMILES	Potency	activity change, negative = cytotoxicity
O=Cc1ccc(F)cc1	inactive	–
CCCCCCCOC(=O)c1ccc(O)cc1	inactive	–
CCCCCCC(C)OC(=O)COc1nc(F)c(Cl)c(N)c1Cl (stereo not given)	inactive	–
C#CC(O)CCC (stereo not given)	inactive	–
CC(=O)c1ccccc1N	inactive	–
Clc1ccccc1CN1CCc2sccc2C1	inactive	–
SCCCCCCCCS	inactive	–
C=CC(=O)OCCN(CC)CC	inactive	–
CC(C)=CC1CC(C)CCO1 (stereo not given)	inactive	–
Brc1ccccn1	inactive	–
CCCCCCCC/C=C\CCCCCCCC(=O)N(C)CC(=O)O	inactive	–
CC(=O)Oc1ccc(C2(c3ccc(OC(C)=O)cc3)C(=O)Nc3ccccc32)cc1	0.668 µM (active)	–
CCCCN(CCCC)CCC(O)c1cc2c(Cl)cc(Cl)cc2c2cc(C(F)(F)F)ccc12 (stereo not given)	inactive	–
[O]=[Zr]	inactive	–
OCCCCl	inactive	–
O=C1c2c(O)ccc([N+](=O)[O-])c2C(=O)c2c([N+](=O)[O-])ccc(O)c21	24.1 µM (active)	–
CCOC(OCC)C(=O)c1ccccc1	inactive	–
OCCCS	inactive	–
CCN(CC)CCSC(=O)C(c1ccccc1)c1ccccc1	inactive	–
CC(C)=CCCC(C)O (stereo not given)	inactive	–
